Compounds with a hit are over-represented: about 11% of the library has one in this group of screens.
Pf growth 48h – inhibits P. falciparum growth in the first generation, 48 h | P. falciparum luciferase growth in erythrocytes, 48 h | Potency, µM (doses to about 28.7 µM), inactives show top-dose activity change, negative = inhibition, hits mostly inhibitors | 310,000 compounds, 5.9% hits | AID 504832
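Growth was read as firefly luciferase luminescence after a 48 h, 37 C, 5% CO2 exposure of compounds to reporter-bearing P. falciparum cultures (0.1% parasitemia, 2% hematocrit final) in Albumax-supplemented RPMI 1640.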
HCV inhibitor – HCV inhibition. Huh7.5.1 HCVcc-Cre infection, luciferase reporter, 44 h. Potency, µM (top dose mostly 41.8 µM), for the others: at the highest dose activity change, negative = inhibition, hits mostly inhibitors. 340,000 compounds, 3.4% hits
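A cell-based infection assay in which seeded cells (1,000 per well) receive test compound after 4 h, are inoculated with HCVcc-Cre at approximately 0.5 moi, and are incubated 44 h before luminescence detection.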
AMA1-RON2 inh – inhibitors of Plasmodium falciparum AMA1-RON2 interaction. AlphaScreen AMA1-biotinylated RON2 peptide binding. Potency, µM (series often up to 58.2 µM), for the others: top-dose activity change, negative = inhibition, actives largely listed as inhibitors. 360,000 compounds, 0.2% hits. AID 720542;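 further: 0% = vehicle wells and -100% = peptide control; nearly all actives have a fitted effect of over 45% in size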
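AMA1 (3D7) with his tag at 25 nM final met compounds first, then biotinylated RON2 peptide at 25 nM; detection used donor plus acceptor beads, 10 µg/mL apiece, read by AlphaScreen after 30 min at room temperature.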
Pf growth 96h – P. falciparum growth inhibition at 96 hours | 320,000 compounds, 6.9% hits | P. falciparum luciferase reporter growth, 96 h | Potency, µM (top dose mostly 28.7 µM), without a hit: at the top dose activity change, negative = inhibition, hits mostly inhibitors
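Two parasite generations (96 h, 37 C, 5% CO2) of compound exposure in infected erythrocytes (0.05% parasitemia, 2% hematocrit). Luciferase-reporter P. falciparum; decreased luminescence indicates inhibited growth, aimed at apicoplast-acting delayed death.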
The depositor's hits bear a star; ? = inconclusive; / = not tested or not shown; [ ] = another dose, or the depositor's remark. The call rests on the fitted dose curve; in most records, active means well fitted curve in the direction sought with a large enough effect; inconclusive means small, poorly fitted or top-dose-only effect, or another doubt; inactive means no such curve, though single readings can be large; an effect the other way counts as inactive or inconclusive. Unless noted, on the % scale 0 is the no-effect control and ±100 the full control effect; potency means the concentration at half of the fitted maximal effect.

SMILES	Pf growth 48h	HCV inhibitor	AMA1-RON2 inh	Pf growth 96h
NC(N)=NS(=O)(=O)c1ccc(NC(=S)NC(=O)c2ccc3c(c2)OCO3)cc1	45.4%	2.1%	0.0%	?
O=C(CCc1nnc2n(Cc3ccc(F)cc3)c(=O)c3ccccc3n12)N1CCN(c2ccccn2)CC1	?	14.1µM*	10.4%	-21.6%
C/C(N)=C(/C#N)C(=O)CSc1nnc(Nc2ccccc2C)s1	57.9%	?	-16.7%	7.38µM*
CNC(=O)c1cc(S(=O)(=O)N(C)C)ccc1Cl	-2.6%	17.1%	-4.4%	/
O=C(Nc1ccccc1N1CCCCC1)c1cc(S(=O)(=O)N2CCOCC2)ccc1F	10.4µM*	?	-12.2%	0.0%
COc1ccc(CCNC(=O)CCSc2nc(-c3ccco3)cc(C(F)(F)F)n2)cc1	?	?	-7.6%	-26.8%
COc1ccc(N2CCSC2C(=O)NN)cc1 (stereo not given)	26.9%	21.5%	-6.1%	9.28µM*
Cc1nc2n[nH]c(N)c2nc1C	/	/	28.9%	/
CCN(CC)P(=O)(Nc1ccccc1Br)c1ccc(N(C)C)cc1NC(=O)c1ccco1 (stereo not given)	?	?	61.5%	9.28µM*
CCNC(=S)N(CCc1c(C)[nH]c2ccc(Cl)cc12)Cc1ccco1	?	10µM*	0.0%	?
Cc1cc(C)n(C(C[N+](=O)[O-])c2ccc(Cl)cc2)n1 (stereo not given)	?	17.1%	-1.7%	/
Cc1noc(C)c1COc1ccc(C(=O)OCC(=O)N2CC(=O)Nc3ccccc32)cc1	4.65µM*	18.4%	5.4%	?
Cc1c(C(=O)N2CCC[C@H]2CO)oc2c(F)cccc12	22.4%	-17.0%	0.0%	14.7µM*
CCCNCC(O)Cn1c2ccccc2n2c(=O)cc(C)c(C#N)c12 (stereo not given)	3.7µM*	?	9.2%[2.32 µM]	11.7µM*
COC(=O)C(C(=O)Nc1ccccc1C)C1CCCCCC1 (stereo not given)	27.0%	-13.6%	11.7%	18.5%
CCC1=C(OC(=O)N(CC)CC)N2C(=O)OC(=NCCc3c[nH]c4ccccc34)[C@]2(Cc2ccccc2)[C@H]2C1=CC[C@H]1C(=O)NC(=O)[C@H]12	?	-1.8%	-14.8%	11.7µM*
Cc1cccc(-n2cc(CN3CCN(Cc4nccn4C)CC3)c(-c3cccc(F)c3)n2)c1	3.29µM*	?	30.4%	-11.1%
FC(F)(F)c1ccc(/C=N/n2c(C3CCCCC3)n[nH]c2=S)cc1	?	-18.1%	53.7%	?
CCOCCCNC(=S)N1CCN(Cc2ccc3c(c2)OCO3)CC1	8.0%	-1.9%	5.3%	-12.4%
O=C(Cc1c(F)cccc1Cl)NNC(=O)c1cccs1	/	-3.8%	39.9%	/
CCCn1c2ccc(C)cc2c2nnc(SCCN3CCCCC3)nc21	?	8.91µM*	8.9%	9.28µM*
COc1ccc(CN(C)C[C@@H]2OCc3cnnn3CCCC(=O)N([C@@H](C)CO)C[C@H]2C)cc1	/	/	5.1%	/
CC1=NOC(=O)/C1=C\c1ccc(-c2cccc(Cl)c2)o1	43.5%	?	?	81.1%
COc1cccc(CNc2ccc([N+](=O)[O-])cc2C)c1	?	-16.6%	?	16.6%
Cc1noc(C)c1NC(=O)N(C)C[C@@H]1Oc2ncc(Br)cc2C(=O)N([C@@H](C)CO)C[C@H]1C	/	/	-7.6%	/
SMILES	Pf growth 48h	HCV inhibitor	AMA1-RON2 inh	Pf growth 96h
O=C1C(=O)c2ccccc2-c2ccccc21	/	2.82µM*	-19.5%	?
Clc1ccc(CN2CCN(c3ncccn3)CC2)cc1Cl	?	5.3%	-11.4%	3.3%
COc1ccc(S(=O)(=O)N2CCCCCC2)cc1C(=O)OCc1c(C)noc1C	?	-19.1%	-5.8%	?
N#Cc1c(-c2ccccc2)nc(SCC(=O)N2c3ccccc3Sc3ccccc32)[nH]c1=O	-4.3%	25.5%	-7.6%	100.4%
O=C(N/N=C/c1cccc([N+](=O)[O-])c1)c1cc2ccccc2o1	5.4%	11.2µM*	-6.1%	?
COc1ccccc1-c1nnc(NC(=O)C(C)C)s1	41.0%	-6.2%	8.0%	-13.4%
O=[N+]([O-])c1ccccc1N/N=C1\CC2CC=CC12 (stereo not given)	55.8%	-0.9%	20µM*	31.3%
Cc1ccc(S(=O)(=O)Nc2ccc(Br)cc2C(NCC(=O)O)c2ccccc2)cc1 (stereo not given)	-18.0%	-24.3%	79.8%	-0.7%
